Results on 12 molecules are retold here after PubChem BioAssay (NCI).

This is part of a sample that, as a whole, favours compounds with a hit. Of some 83,000 tested, about 20% had one in any assay.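 In brief: 96-well plates, 48 h treatment, single concentration, percent growth endpoint.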 Calls of active or inactive are those of the source. Rule for the calls: active = growth percent below 10; inactive = the rest.

The first experiment concerns OVCAR-5 ovarian. The experiment can be described thus: NCI-60 one-dose screen, 48 h (100 = growth as untreated, 0 = no growth, -100 = all killed). The settings on record: 10 µM.
With `CCCS(=O)(=O)c1oc(-c2ccc(F)cc2)nc1S(=O)(=O)c1ccc(F)cc1`, the growth was -68.3% (active).
As for `CC(C)CCSc1nc(NC2CC2)c(C#N)c(-c2ccc(C(C)C)cc2)n1`, the growth was 111% (inactive).
The same measure, in the same setting: for `Cc1ccc(-c2nc3ccc(C(=O)N=Nc4c(O)[nH]c5ccc([N+](=O)[O-])cc45)cc3[nH]2)cc1` the value was 101% (inactive).

Another experiment relates to OVCAR-4 ovarian. The description is as above. The following applies: 10 µM.
For `CN1CCN(c2ccc(Nc3nc(N4CCN(S(=O)(=O)c5ccc(F)cc5)CC4)c4sccc4n3)cc2)CC1`, the growth was -89.3% (active).
`CCCCCc1ccc(S(=O)(=O)Nc2cc(-c3csc(N(C)C(C)=O)n3)ccc2N2CCN(C)CC2)cc1`: the growth was 11.6% (inactive).
As for `CN1CCN(c2ccc(Nc3nc(NCCCNC(=O)C4CCCCC4)c4sccc4n3)cc2)CC1`, the growth is 48.9% (inactive).
Still for that read-out and setting: the value for `N[C@@H](CSSC[C@H](N)C(=O)Nc1ccc(OCC2CCCC2)cc1)C(=O)Nc1ccc(OCC2CCCC2)cc1` was -96.9% (active).
Take `COc1ccc2nc(Cl)c(-c3cc(-c4ccccc4)nc(=O)[nH]3)cc2c1`: the growth was 85.3% (inactive).
In the case of `O=C(Nc1ccc(OCc2ccccc2)cc1)Nc1ccc(Cl)c(C(F)(F)F)c1`, the growth was 11.2% (inactive).
As for `COc1ccc2[nH]c(O)c(N=NC(=O)COc3ccc(NC(=O)Nc4ccc(Cl)cc4)cc3)c2c1`, the growth is -21.6% (active).
Regarding `Cc1cc2c(c(O)c1Br)-c1ncoc1C(=O)[C@]1(C)CC[C@H](C(C)C)[C@H]21`, the growth was 52.4% (inactive).
As for `CCN1CCN(c2ccc(NC(=O)Nc3ccc4c(c3F)CCN4c3ccnc(C(=O)NC)c3)cc2C(F)(F)F)CC1`, the growth is -89.6% (active).
